In PubChem BioAssay (EPA / NIEHS):
Values joined by “and” are separate entries in the source; they are usually repeats but may differ in a detail not shown here. Equal values may be shown once. The source holds several records for some structures; these can differ, active in one and inactive in another. Active and inactive are the calls of the source. The calls were made as follows: active = hit-call score of the fitted dose curve at least 0.9, where 1 is the maximum; inactive = score below 0.9.

How the values were obtained:
[1] = read-out: Interleukin-6 (IL6), IL6 (gene 3569); test: BSK_CASM3C_IL6: BioMAP Diversity Plus: CASM3C Assay for Interleukin-6 (IL6) Biomarker Activity for (AID 2283040); settings: primary human coronary artery smooth muscle cells; actives raise or lower the signal
[2] = read-out: Tissue plasminogen activator (tPA), PLAT (gene 5327); test: BSK_BE3C_tPA: BioMAP Diversity Plus: BE3C Assay for Tissue plasminogen activator (tPA) Biomarker Activity (AID 2283041); settings: primary human bronchial epithelial cells; actives raise or lower the signal
How it was run: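 Primary human bronchial epithelial cells in the BE3C system, exposed to compound for 24 h. tPA was quantified by ELISA; DMSO served as baseline, with gain or loss of signal fitted. Cytotoxicity checked in parallel cultures by SRB total-protein staining.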

[3] = read-out: Interleukin-8 (IL8), CXCL8 (gene 3576); test: BSK_CASM3C_IL8: BioMAP Diversity Plus: CASM3C Assay for Interleukin-8 (IL8) Biomarker Activity (AID 2283042); settings: primary human coronary artery smooth muscle cells; actives raise or lower the signal;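 also: IL-8 protein level quantified by ELISA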
[4] = read-out: Human Leukocyte Antigen - DR isotype (HLADR), HLA-DRA (gene 3122); test: BSK_CASM3C_HLADR: BioMAP Diversity Plus: CASM3C Assay for Human Leukocyte Antigen - DR isotype (HLADR) Biomarker Activity (AID 2283043); settings: primary human coronary artery smooth muscle cells; actives raise or lower the signal;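 also: cell-surface HLA-DR protein level quantified by ELISA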
[5] = read-out: Macrophage colony-stimulating factor (MCSF), CSF1 (gene 1435); test: BSK_CASM3C_MCSF: BioMAP Diversity Plus: CASM3C Assay for Macrophage colony-stimulating factor (MCSF) Biomarker Activity (AID 2283044); settings: primary human coronary artery smooth muscle cells; actives raise or lower the signal;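 also: M-CSF protein amount quantified by ELISA after 24 h exposure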
[6] = read-out: Low-density lipoprotein receptor (LDLR), LDLR (gene 3949); test: BSK_CASM3C_LDLR: BioMAP Diversity Plus: CASM3C Assay for Low-density lipoprotein receptor (LDLR) Biomarker Activity (AID 2283045); settings: primary human coronary artery smooth muscle cells; actives raise or lower the signal;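 also: LDLR protein level on the cell surface quantified by ELISA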
[7] = read-out: Monocyte Chemoattractant Protein-1 (MCP1), CCL2 (gene 6347); test: BSK_CASM3C_MCP1: BioMAP Diversity Plus: CASM3C Assay for Monocyte Chemoattractant Protein-1 (MCP1) Biomarker Activity (AID 2283046); settings: primary human coronary artery smooth muscle cells; actives raise or lower the signal;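 also: MCP-1 level quantified by ELISA 24 h after dosing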
[8] = BSK_CASM3C_Proliferation: Cell Proliferation Assessment in the BioMAP Diversity Plus: CASM3C Assay (AID 2283047); settings: primary human coronary artery smooth muscle cells;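 also: sulforhodamine B total protein stain as relative cell number at 560 nm; sub-confluent cells exposed 48 h before staining; fitted both ways against DMSO so gain or loss of cell number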
[9] = read-out: Monokine induced gamma interferon (MIG), CXCL9 (gene 4283); test: BSK_CASM3C_MIG: BioMAP Diversity Plus: CASM3C Assay for Monokine induced gamma interferon (MIG) Biomarker Activity (AID 2283048); settings: primary human coronary artery smooth muscle cells; actives raise or lower the signal;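 also: MIG protein level measured by ELISA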
[10] = read-out: serum amyloid A (SAA), SAA1 (gene 6288); test: BSK_CASM3C_SAA: BioMAP Diversity Plus: CASM3C Assay for serum amyloid A (SAA) Biomarker Activity (AID 2283049); settings: primary human coronary artery smooth muscle cells; actives raise or lower the signal;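 also: SAA protein level quantified by ELISA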
[11] = BSK_CASM3C_SRB: Viability Assessment in the BioMAP Diversity Plus: CASM3C Assay (AID 2283050); settings: primary human coronary artery smooth muscle cells
[12] = read-out: Thrombomodulin, THBD (gene 7056); test: BSK_CASM3C_Thrombomodulin: BioMAP Diversity Plus: CASM3C Assay for Thrombomodulin Biomarker Activity (AID 2283051); settings: primary human coronary artery smooth muscle cells; actives raise or lower the signal;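 also: thrombomodulin protein level measured by ELISA 24 h after dosing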
[13] = read-out: Tissue Factor, F3 (gene 2152); test: BSK_CASM3C_TissueFactor: BioMAP Diversity Plus: CASM3C Assay for Tissue Factor Biomarker Activity (AID 2283052); settings: primary human coronary artery smooth muscle cells; actives raise or lower the signal;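 also: cell surface tissue factor protein level read by ELISA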
[14] = read-out: Interferon-gamma inducible Protein 10 (IP10), CXCL10 (gene 3627); test: BSK_hDFCGF_IP10: BioMAP Diversity Plus: hDFCGF Assay for Interferon-gamma inducible Protein 10 (IP10) Biomarker Activity (AID 2283053); settings: primary human foreskin fibroblasts; actives raise or lower the signal
How it was run: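 Primary human foreskin fibroblasts exposed to chemicals for 24 h. IP-10 measured by ELISA; changes fitted bidirectionally against DMSO baseline.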

[15] = read-out: Urokinase-type plasminogen activator receptor (uPAR), PLAUR (gene 5329); test: BSK_CASM3C_uPAR: BioMAP Diversity Plus: CASM3C Assay for Urokinase-type plasminogen activator receptor (uPAR) Biomarker Activity (AID 2283054); settings: primary human coronary artery smooth muscle cells; actives raise or lower the signal;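 also: cell-surface uPAR protein level quantified by ELISA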
[16] = read-out: Vascular cell adhesion molecule 1 (VCAM1), VCAM1 (gene 7412); test: BSK_CASM3C_VCAM1: BioMAP Diversity Plus: CASM3C Assay for Vascular cell adhesion molecule 1 (VCAM1) Biomarker Activity (AID 2283055); settings: primary human coronary artery smooth muscle cells; actives raise or lower the signal;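 also: VCAM-1 protein level quantified by ELISA on the cells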
[17] = read-out: Collagen III, COL3A1 (gene 1281); test: BSK_hDFCGF_CollagenIII: BioMAP Diversity Plus: hDFCGF Assay for Collagen III Biomarker Activity (AID 2283056); settings: primary human foreskin fibroblasts; actives raise or lower the signal
How it was run: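 Cells: human foreskin fibroblasts, primary. Dosing followed by 24 h incubation, then ELISA for collagen III. Both increases and decreases scored relative to DMSO.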

[18] = read-out: Epidermal growth factor receptor (EGFR), EGFR (gene 1956); test: BSK_hDFCGF_EGFR: BioMAP Diversity Plus: hDFCGF Assay for Epidermal growth factor receptor (EGFR) Biomarker Activity (AID 2283057); settings: primary human foreskin fibroblasts; actives raise or lower the signal
How it was run: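 Primary human foreskin fibroblasts (hDFCGF system), sampled 24 h after dosing; EGFR quantified by ELISA. Bidirectional fit relative to DMSO baseline; SRB total-protein staining in parallel cultures for cytotoxicity.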

[19] = read-out: Interleukin-8 (IL8), CXCL8 (gene 3576); test: BSK_hDFCGF_IL8: BioMAP Diversity Plus: hDFCGF Assay for Interleukin-8 (IL8) Biomarker Activity (AID 2283058); settings: primary human foreskin fibroblasts; actives raise or lower the signal
How it was run: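 IL-8 levels from compound-treated primary human fibroblasts were read by ELISA at 24 h, with DMSO serving as baseline for bidirectional fitting.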

[20] = BSK_hDFCGF_Proliferation: Cell Proliferation Assessment in the BioMAP Diversity Plus: hDFCGF Assay (AID 2283059); settings: primary human foreskin fibroblasts;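 also: curves fitted for both rise and fall of signal versus DMSO baseline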
How it was run: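 Steps: dose primary human dermal fibroblasts (foreskin); […] fix in 10% TCA; stain with 0.1% SRB; read 560 nm; fit gain or loss of signal against DMSO.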

Measured: AC50

O=C(O)C(F)(F)C(F)(F)F
inactive: all assays above

OCC(F)(F)C(F)(F)C(F)(F)C(F)F
active: [6] 292 nM
inactive: [1] | [2] | [3] | [4] | [5] | [6] | [7] | [8] | [9] | [10] | [11] | [12] | [13] | [14] | [15] | [16] | [18] | [19] | [20]

OCC(F)(F)C(F)(F)C(F)(F)F
inactive: all assays above

NC(=O)C(F)(F)C(F)(F)C(F)(F)C(F)(F)F
inactive: all assays above

FC(F)(I)C(F)(F)C(F)(F)C(F)(F)I
inactive: [2] | [3] | [4] | [6] | [12] | [13] | [18]
active: [1] 45.6 µM and 44.9 µM and 30 µM | [2] 46.5 µM and 43.2 µM | [3] 47.5 µM and 48.2 µM | [4] 50.5 µM | [5] 47.5 µM and 50.2 µM and 46.8 µM | [6] 23.6 µM and 43.5 µM | [7] 44.4 µM and 46 µM and 46.1 µM | [8] 43.4 µM and 49.7 µM and 43.9 µM | [9] 44.3 µM and 48.1 µM and 46.8 µM | [10] 47.5 µM and 45 µM and 47.6 µM | [11] 43.5 µM and 47.2 µM and 48.7 µM | [13] 30 µM and 40.4 µM | [14] 47.9 µM and 55.1 µM and 58.4 µM | [15] 47.2 µM and 43.9 µM and 54.4 µM | [16] 45.7 µM and 45.6 µM and 47.9 µM | [17] 30 µM and 44.1 µM and 39.5 µM | [19] 53.7 µM and 54.7 µM and 56.5 µM | [20] 48.7 µM and 45.5 µM and 43.3 µM

CS(C)(=O)=O
not listed: [17]
inactive: all other assays above

C=C(C)C(=O)OCC(F)(F)C(F)(F)C(F)(F)F
inactive: all assays above

CCc1c(Br)c(Br)c(Br)c(Br)c1Br
active: [13] 4.48 µM
inactive: all other assays above

CC(=O)Nc1ccc(N=Nc2cc(C)ccc2O)cc1
active: [14] 34.1 µM | [16] 9.54 µM | [20] 20 µM
not listed: [17]
inactive: all other assays above

C=CC/C=C/C/C=C/C/C=C/C
active: [8] 108 nM
not listed: [17]
inactive: all other assays above
